Source: PubChem BioAssay
sEH inhibitor – soluble epoxide hydrolase (human) inhibition; recombinant human sEH enzymatic activity assay; 0.34% of 91,000 active; inhibition, % at 2 µM; AID 707; P34913; in the data active = inhibition above about 80%
CYP2C9 act – CYP2C9 (human) activation; recombinant CYP2C9, luciferin-H conversion, luminescence; hits give high values; factor 1 = untreated enzyme, 0 = blocked; 1.4% of 96,000 active; P11712; activation factor at 5 µM;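 active = activation factor of 2 or more for CYP2C9 at a 5 µM dose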;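 note: 0 = sulfaphenazole-blocked wells and 1 = vehicle-only wells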
Target sequence (P11712 whole entry, looked up): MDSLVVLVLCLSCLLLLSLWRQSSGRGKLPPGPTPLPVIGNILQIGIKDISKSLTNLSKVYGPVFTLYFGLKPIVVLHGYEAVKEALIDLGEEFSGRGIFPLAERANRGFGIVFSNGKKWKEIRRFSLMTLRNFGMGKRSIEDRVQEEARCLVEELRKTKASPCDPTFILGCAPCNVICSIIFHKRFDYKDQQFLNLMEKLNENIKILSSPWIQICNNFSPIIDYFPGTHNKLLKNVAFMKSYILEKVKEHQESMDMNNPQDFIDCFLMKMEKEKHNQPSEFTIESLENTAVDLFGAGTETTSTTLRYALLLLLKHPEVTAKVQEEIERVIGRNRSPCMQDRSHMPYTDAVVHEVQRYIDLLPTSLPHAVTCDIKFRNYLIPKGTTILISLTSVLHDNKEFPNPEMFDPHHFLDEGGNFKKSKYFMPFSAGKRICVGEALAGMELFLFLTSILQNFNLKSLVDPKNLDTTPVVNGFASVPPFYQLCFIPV
CYP2C19 act – cytochrome P450 2C19 (human) activation; P33261; activation factor at 5 µM; recombinant CYP2C19, luciferin-H EGE luminescence; hits give high values; 0 = fully inhibited enzyme, 1 = untreated enzyme; 96,000 tested, under 10 active; AID 1025;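 active = activation factor of at least 2 at 5 µM in the primary screen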;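 note: 0 = wells with 2.5 mM tranylcypromine and 1 = vehicle-only wells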
CYP2C9 inh – blocks human cytochrome P450 2C9. 20% of 96,000 active. AID 777. inhibition, % at 5 µM. CYP2C9 Supersomes, luciferin-H conversion, luminescence. P11712;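 active = blocking of liver enzyme CYP2C9 beyond about 50% at 5 µM, limit read from the data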
sEH act – increases human soluble epoxide hydrolase activity; AID 717; purified human sEH enzymatic activity, activator screen; 0.04% of 91,000 active; P34913; activation, % at 2 µM; in the data active = activation above about 37%
CYP2C19 inhib – inhibitors of human CYP2C19. P33261. CYP2C19 Supersomes, luciferin-H EGE luminescence, 30 min. inhibition, % at 5 µM. 21% of 96,000 active. AID 778;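 active = CYP2C19 inhibition above a set limit at 5 µM in the primary screen, cut at about 50% in these data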;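 note: plate controls were negative control wells for no effect and 2.5 mM tranylcypromine positive control for full effect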
An asterisk follows results filed as active. Most compounds without a hit are left out; they make up all but 27% or so of the library.

How did COc1ccc(C(=O)C(OC(=O)CNC(=O)c2ccco2)c2ccccc2)cc1 (stereo unspecified) do in these assays?
sEH inhibitor: -10.9; CYP2C9 act: 0.8; CYP2C19 act: 0.5; CYP2C9 inh: 19.4; sEH act: 9.6; CYP2C19 inhib: 45.6

How did CN(C(=O)/C(N=Nc1cccc(C(F)(F)F)c1)=C(\O)C(F)(F)F)c1ccccc1 do in these assays?
sEH inhibitor: 16.4; CYP2C9 act: 0.2; CYP2C19 act: 0.2; CYP2C9 inh: 80.1*; sEH act: -14.4; CYP2C19 inhib: 82.1*

Results for COc1cc2c3c(c1OC)C1(C=CC(=O)C=C1)CC3N(C(=O)c1ccccc1)CC2 (stereo unspecified) ?
sEH inhibitor: -7.2; CYP2C9 act: 0.1; CYP2C19 act: 0.9; CYP2C9 inh: 86.4*; sEH act: 6.8; CYP2C19 inhib: 13.8

How did COc1cc(NC(=O)CN2C(=O)c3ccccc3S2(=O)=O)c(OC)cc1Cl do in these assays?
sEH inhibitor: -7.5; CYP2C9 act: 0.5; CYP2C19 act: 0.3; CYP2C9 inh: 52.2*; sEH act: 4.7; CYP2C19 inhib: 67.1*

What do the screens show for `COc1ccc(CCNc2oc(-c3ccc(OC)c(OC)c3)nc2C#N)cc1`?
sEH inhibitor: -9.6; CYP2C9 act: 0.5; CYP2C19 act: 0.5; CYP2C9 inh: 53.0*; sEH act: 9.8; CYP2C19 inhib: 52.1*

Results for CCn1cnc2c1c(=O)n(Cc1csc(-c3ccccc3)n1)c(=O)n2Cc1ccccc1 ?
sEH inhibitor: 16.1; CYP2C9 act: 0.1; CYP2C19 act: 0.1; CYP2C9 inh: 89.4*; sEH act: -13.3; CYP2C19 inhib: 85.5*

Results for COc1cccc(-c2nn(C)c3sc(C(=O)NCc4ccccn4)cc23)c1 ?
CYP2C9 act: 0.5; CYP2C19 act: 0.9; CYP2C9 inh: 49.8; CYP2C19 inhib: 12.7

Results for COCCNS(=O)(=O)c1ccc2c(c1)C(=O)c1cc(S(=O)(=O)NCCOC)ccc1-2 ?
sEH inhibitor: -19.6; CYP2C9 act: 0.4; CYP2C19 act: 0.9; CYP2C9 inh: 64.1*; sEH act: 21.3; CYP2C19 inhib: 5.8

What do the screens show for `Clc1cccc(COn2c(-c3ccc(Cl)cc3Cl)nc3ncccc32)c1`?
sEH inhibitor: -7.5; CYP2C9 act: 0.1; CYP2C19 act: 0.1; CYP2C9 inh: 91.2*; sEH act: 9.0; CYP2C19 inhib: 93.5*

What do the screens show for `COc1ccc(S(=O)(=O)/N=C2/NC(=O)/C(=C\c3cc(OC)c(OC)cc3[N+](=O)[O-])S2)cc1`?
sEH inhibitor: -1.0; CYP2C9 act: 0; CYP2C19 act: 0.9; CYP2C9 inh: 99.8*; sEH act: 1.8; CYP2C19 inhib: 14.1

How did COc1ccc(NC(=O)COC(=O)c2cnccn2)cc1Cl do in these assays?
sEH inhibitor: -2.0; CYP2C9 act: 1.1; CYP2C19 act: 1.1; CYP2C9 inh: -9.9; sEH act: 0.8; CYP2C19 inhib: -6.5

How did COc1ccc(NC(=O)C(CCSC)N2C(=O)c3ccccc3C2=O)cc1 (stereo unspecified) do in these assays?
sEH inhibitor: 2.1; CYP2C9 act: 1.2; CYP2C19 act: 1.4; CYP2C9 inh: -17.7; sEH act: -4.9; CYP2C19 inhib: -37.5

Results for COc1cc(NC(=O)C2CCN(S(=O)(=O)c3ccc(Cl)cc3)CC2)ccc1-n1cnnn1 ?
sEH inhibitor: 4.9; CYP2C9 act: 0.9; CYP2C19 act: 1; CYP2C9 inh: 9.2; sEH act: -2.9; CYP2C19 inhib: 4.7

Results for O=C(CNC(=O)c1ccco1)OCC(=O)c1cccc2ccccc12 ?
sEH inhibitor: -2.0; CYP2C9 act: 1.9; CYP2C19 act: 0.9; CYP2C9 inh: -91.3; sEH act: 0.2; CYP2C19 inhib: 5.1

What do the screens show for `O=C(NCc1ccco1)c1ccccc1Nc1ccc(F)cc1`?
sEH inhibitor: -1.7; CYP2C9 act: 0.3; CYP2C19 act: 0.1; CYP2C9 inh: 67.0*; sEH act: 5.1; CYP2C19 inhib: 89.4*

What do the screens show for `Cn1c(SCC2CCCO2)nnc1-c1ccncc1` (stereo unspecified)?
sEH inhibitor: -19.2; CYP2C9 act: 1.1; CYP2C19 act: 0.3; CYP2C9 inh: -6.9; sEH act: 17.6; CYP2C19 inhib: 66.0*

Results for O=C(NCc1ccco1)c1cnc2sccn2c1=O ?
sEH inhibitor: -1.8; CYP2C9 act: 0.8; CYP2C19 act: 1; CYP2C9 inh: 17.8; sEH act: 0.7; CYP2C19 inhib: -3.7

How did N#Cc1nc(COc2ccccc2Cl)oc1NCc1ccc(F)cc1 do in these assays?
sEH inhibitor: -2.9; CYP2C9 act: 0.8; CYP2C19 act: 1; CYP2C9 inh: 19.0; sEH act: 4.2; CYP2C19 inhib: 4.2

How did CCCCN(C)C1=Nc2cccc3cccc1c23 do in these assays?
sEH inhibitor: 4.1; CYP2C9 act: 1.1; CYP2C19 act: 0.9; CYP2C9 inh: -6.2; sEH act: -6.9; CYP2C19 inhib: 9.5

Results for Cc1cc(C)n(-c2cc(C)c(C)cc2Br)n1 ?
sEH inhibitor: -0.2; CYP2C9 act: 1.1; CYP2C19 act: 0.7; CYP2C9 inh: -9.0; sEH act: -0.6; CYP2C19 inhib: 26.2

What do the screens show for `COc1ccc(O)c(C(=O)c2cc(C#N)c(=O)n(CC3CCCO3)c2)c1` (stereo unspecified)?
sEH inhibitor: -15.2; CYP2C9 act: 0.8; CYP2C19 act: 0.9; CYP2C9 inh: 18.2; sEH act: 16.6; CYP2C19 inhib: 9.4

How did O=C(NCCCN1CCOCC1)c1cc(-c2ccc(O)cc2)on1 do in these assays?
sEH inhibitor: -10.0; CYP2C9 act: 2.2*; CYP2C19 act: 1.1; CYP2C9 inh: -121.3; sEH act: 8.9; CYP2C19 inhib: -7.8

Results for O=C1CC(c2cccc(Cl)c2)C(n2cncn2)C(=O)C1C1NCCc2ccccc21 (stereo unspecified) ?
sEH inhibitor: 3.7; CYP2C9 act: 0.9; CYP2C19 act: 1; CYP2C9 inh: 5.2; sEH act: -2.8; CYP2C19 inhib: -0.7

Results for Cc1cc(C)n(Cc2ccc(C(=O)NCCC3=CCCCC3)o2)n1 ?
sEH inhibitor: 53.6; CYP2C9 act: 0.8; CYP2C19 act: 0.6; CYP2C9 inh: 18.1; sEH act: -54.6; CYP2C19 inhib: 41.4

How did COc1ccc(N2CCN(C(=O)CCCSc3nc4ccccc4[nH]3)CC2)cc1 do in these assays?
sEH inhibitor: 3.5; CYP2C9 act: 1.2; CYP2C19 act: 0.6; CYP2C9 inh: -22.5; sEH act: -1.6; CYP2C19 inhib: 40.6

What do the screens show for `Cc1ccc([N+](=O)[O-])cc1NC(=O)CCCOc1ccccc1`?
sEH inhibitor: 0.6; CYP2C9 act: 2.3*; CYP2C19 act: 0.7; CYP2C9 inh: -129.7; sEH act: 1.4; CYP2C19 inhib: 31.4

How did O=C1c2ccccc2C(=O)N1CC1c2ccccc2CCN1C(=O)C1CCCCC1 (stereo unspecified) do in these assays?
sEH inhibitor: -2.1; CYP2C9 act: 0.7; CYP2C19 act: 0.3; CYP2C9 inh: 27.1; sEH act: 2.2; CYP2C19 inhib: 73.2*

What do the screens show for `COc1ccc(OCCSc2nnc(-c3ccc(OC)cc3)n2N)cc1`?
sEH inhibitor: -11.4; CYP2C9 act: 0.7; CYP2C19 act: 0.6; CYP2C9 inh: 31.7; sEH act: 11.4; CYP2C19 inhib: 37.7

What do the screens show for `COc1ccc(CCn2c(C)cc(C(=O)CSc3nnnn3-c3ccccc3)c2C)cc1OC`?
sEH inhibitor: 3.8; CYP2C9 act: 2.1*; CYP2C19 act: 0.6; CYP2C9 inh: -114.6; sEH act: -1.1; CYP2C19 inhib: 42.0

Results for COCCNC(=O)c1c(N)n(CCCn2ccnc2)c2nc3ccccc3nc12 ?
sEH inhibitor: 2.2; CYP2C9 act: 0.1; CYP2C19 act: 0.3; CYP2C9 inh: 89.2*; sEH act: -4.3; CYP2C19 inhib: 68.8*

Results for COc1ccc(OC)c(CCNC(=O)CC2Oc3ccccc3NC2=O)c1 (stereo unspecified) ?
sEH inhibitor: -1.7; CYP2C9 act: 1.1; CYP2C19 act: 0.5; CYP2C9 inh: -8.2; sEH act: 2.4; CYP2C19 inhib: 50.1*
